Test results reported in PubChem BioAssay (EPA / NIEHS).
Inconclusive results are not listed. Some compounds were tested as several samples or in several runs, with calls that do not always agree. Calls of active or inactive are those of the source. Rule for the calls, unless noted: active = hit-call score of the fitted dose curve at least 0.9, where 1 is the maximum; inconclusive = response in the unintended direction; inactive = score below 0.9.

Tests used:
[1] = system: Sodium/Iodide Symporter (NIS), SLC5A5 (gene 6528); assay: CPHEA_Stoker_NIS_Inhibition_RAIU: CPHEA's Radioactive Iodide Uptake (RAIU) Assay for Sodium/Iodide Symporter (NIS) Inhibition, Stoker and Laws Labs (AID 2283841)
How it was run: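 Iodide uptake through human NIS is measured in an engineered HEK293T line. Cells take up 125I (329pM final) for 2 hours at room temperature alongside chemicals at 0.001–100uM. Retained radioactivity is counted, and the signal is expressed against DMSO controls.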

[2] = CPHEA_Stoker_NIS_Cytotoxicity: Cytotoxicity Assessment for CPHEA's Radioactive Iodide Uptake (RAIU) Assay for Sodium/Iodide Symporter (NIS) Inhibition, Stoker and Laws Labs (AID 2283897);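 for AC50: active means loss of ATP signal versus DMSO meaning cytotoxicity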
How it was run: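 ATP luminescence (Cell Titer Glo) measured viability, with loss of signal normalized to DMSO controls. Cells: hNIS-HEK293T-EPA, seeded 40 hours prior. Dosing: 0.001–100uM, 2 hours, room temperature, uptake buffer pH 7.4.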

[3] = CEETOX_H295R_11DCORT_noMTC: CeeTox H295R High-throughput Steroidogenesis Assay for 11-Deoxycortisol (11DCORT), maximum tolerated concentration (MTC) filtered results only (AID 2283911; active = hit-call score of the fitted dose curve at least 0.9, where 1 is the maximum; inactive = score below 0.9); conditions: actives raise or lower the signal
How it was run: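 Values carry no filtering for maximum tolerated concentration: medium from forskolin-primed (10 uM, 48 h) H295R cells after 48 h chemical exposure (0.1% DMSO) was MTBE-extracted, and 11-deoxycortisol quantified by reverse-phase HPLC-MS/MS. Fitting was bidirectional against DMSO.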

[4] = CEETOX_H295R_OHPREG_noMTC: CeeTox H295R High-throughput Steroidogenesis Assay for OH-Pregnenolone (OHPREG), maximum tolerated concentration (MTC) filtered results only (AID 2283912; active = hit-call score of the fitted dose curve at least 0.9, where 1 is the maximum; inactive = score below 0.9); conditions: actives raise or lower the signal
How it was run: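 Steroidogenesis in H295R cells (OECD 456, modified): after 48 h forskolin priming and 48 h chemical treatment, secreted 17alpha-hydroxypregnenolone is measured by HPLC-MS/MS. Activity is fitted in both directions against DMSO; concentrations are not filtered by MTT-based MTC.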

[5] = CEETOX_H295R_OHPROG_noMTC: CeeTox H295R High-throughput Steroidogenesis Assay for OH-Progesterone (OHPROG), maximum tolerated concentration (MTC) filtered results only (AID 2283914; active = hit-call score of the fitted dose curve at least 0.9, where 1 is the maximum; inactive = score below 0.9); conditions: actives raise or lower the signal
How it was run: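 Forskolin 10 uM, 48 h prestim → test cmpd in DMSO (0.1% final), 48 h → medium MTBE extraction → LC-MS/MS quant of 17alpha-OH-progesterone. Bidirectional fit vs DMSO; no MTT-based MTC filtering.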

[6] = CEETOX_H295R_ANDR_noMTC: CeeTox H295R High-throughput Steroidogenesis Assay for Androstenedione (ANDR), maximum tolerated concentration (MTC) filtered results only (AID 2283915; active = hit-call score of the fitted dose curve at least 0.9, where 1 is the maximum; inactive = score below 0.9); conditions: actives raise or lower the signal
Experimental: CEETOX_H295R is a cell-based, multiplexed-readout assay that uses H295R, a human adrenal gland cell line, with measurements taken at 48 hours after chemical dosing in a 96-well plate.CEETOX_H295R_ANDR_noMTC is one of 12 assay component(s) measured or calculated from the CEETOX_H295R assay (11 hormones and 1 viability assay). It is designed to make measurements of hormone induction, a form of inducible reporter, as detected with absorbance signals by HPLC-MS-MS technology. The concentrations for these components have not been pre-filtered for the maximum tolerated concentration (MTC) based on the MTT assay (_noMTC).Data from the assay component CEETOX_H295R_ANDR_noMTC was analyzed into 1 assay endpoint. This assay endpoint, CEETOX_H295R_ANDR_noMTC, was analyzed with bidirectional fitting relative to DMSO as the negative control and baseline of activity. […]
Cell culture and media preparation procedures were conducted in accordance with OECD Test No. 456 guidelines, with minor modifications. […] For steroid quantification, media samples were shipped to OpAns, LLC (Durham, NC) on dry ice, and samples were thawed to room temperature prior to liquid-liquid extraction. […] Steroid hormones were separated by HPLC, eluted using a reverse phase C18 gradient with electrospray positive ionization, followed by quantification by tandem mass spectrometry (MS/MS). […]

[7] = ATG_XTT_Cytotoxicity_XSP2: Cytotoxicity Assessment in the Attagene TRANS-FACTORIAL Multi-Species (XSP2) HepG2 Assay (AID 2283837)
How it was run: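 HepG2 cells, transiently transfected with multiple reporter constructs, exposed to chemical for 24 h. Cell number assessed with XTT fluorescence read-out; loss of signal fitted relative to DMSO.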

[8] = target: frog Thyroid hormone Receptor alpha (TRa), thra-a (gene 397942) (UniProt P15204); assay: ATG_frTRa_XSP2: Attagene TRANS-FACTORIAL Multi-Species (XSP2) HepG2 Assay for frog Thyroid hormone Receptor alpha (TRa) (AID 2283839);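 for AC50: AC50 reflects induction of frog TRa-driven reporter mRNA above DMSO baseline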
Sequence of frog Thyroid hormone Receptor alpha (TRa), thra-a (gene 397942) (P15204 whole entry, looked up): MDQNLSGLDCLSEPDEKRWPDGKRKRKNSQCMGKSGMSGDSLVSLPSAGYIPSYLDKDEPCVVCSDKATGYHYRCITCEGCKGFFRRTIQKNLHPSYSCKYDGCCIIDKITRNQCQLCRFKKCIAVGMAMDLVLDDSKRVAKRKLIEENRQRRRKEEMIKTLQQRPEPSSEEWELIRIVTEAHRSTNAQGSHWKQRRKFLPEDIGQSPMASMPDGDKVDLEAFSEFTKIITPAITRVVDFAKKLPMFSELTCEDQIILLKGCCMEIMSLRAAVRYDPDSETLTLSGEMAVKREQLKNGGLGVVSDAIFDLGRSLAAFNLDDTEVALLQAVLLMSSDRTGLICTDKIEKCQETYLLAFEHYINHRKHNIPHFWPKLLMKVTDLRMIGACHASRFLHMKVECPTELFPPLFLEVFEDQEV
Experimental: (§1) ATG_XSP2_multi-species_TRANS is a cell-based, multiplexed assay created by modifying the existing Attagene TRANS-FACTORIAL system to include a panel of nuclear receptors from some or all the following species: human (Homo sapiens), mouse (Mus musculus), frog (Xenopus laevis), zebrafish (Danio rerio), chicken (Gallus gallus), and turtle (Chrysemys picta). The ECOTOX-FACTORIAL format uses HepG2, a human liver cell line, with measurements taken at 24 hours after chemical dosing in a 24-well plate. Xsp2 included 3 nM 6-alpha-fluorotestosterone and 1.5 nM norgestrel to stimulate the androgen receptor.ATG_frTRa_XSP2 is one of 29 assay components measured or calculated from the ATG_XSP2_multi-species_TRANS assay. It is designed to make measurements of mRNA induction, a form of inducible reporter, as detected with fluorescence intensity signals by Reverse transcription polymerase chain reaction (RT-PCR) and Capillary electrophoresis technology.The assay endpoint ATG_frTRa_XSP2 was analyzed in the positive analysis fitting direction relative to DMSO as the negative control and baseline of activity. Using a type of inducible reporter, measures of mRNA for gain-of-signal activity can be used to understand the reporter gene at the transcription factor-level as they relate to the gene TR. Furthermore, this assay endpoint can be referred to as a primary readout, because this assay has produced multiple assay endpoints where this one serves a reporter gene function. To generalize the intended target to other relatable targets, this assay endpoint is annotated to the nuclear receptor intended target family, where the subfamily is non-steroidal.
Human liver HepG2 cells are transiently transfected with multiple reporter transcription units (MRTUs) in 6-well plates using FuGene 6 reagent (Roche; 3 ml FuGene/1 mg DNA). The MRTU constructs are regulated by a cis-regulating element (promoter). […] A major difference between the CIS and TRANS system is that in CIS activities of endogenous TFs are measured, whereas the TRANS assay evaluates changes in activities of exogenous, chimeric NR-Gal4 proteins. […] At the end of 24 hour incubation, total RNA was isolated using TriZol reagent (Invitrogen). The isolated RNA is then reverse-transcribed using oligo(dT) primer and Mo-MLV reverse transcriptase (Invitrogen) with DNAse I (Ambion) treatment for 30 min. […] The fragments were purified using Qiaquick PCR columns (Qiagen), analyzed on an ABI 3130xL genetic analyzer (Applied Biosystems) with peak positions identified by using a set of X-rhodamine (ROX)-labeled MapMarker1000 molecular weight standards (BioVentures). […]

[9] = target: human Thyroid hormone Receptor beta (TRb), THRB (gene 7068) (UniProt P10828); assay: ATG_hTRb_XSP2: Attagene TRANS-FACTORIAL Multi-Species (XSP2) HepG2 Assay for human Thyroid hormone Receptor beta (TRb) (AID 2283840);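 note: actives raise reporter mRNA so potency reflects agonist-like gain of signal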
Sequence of human Thyroid hormone Receptor beta (TRb), THRB (gene 7068) (P10828 whole entry, looked up, the tested form may be a part): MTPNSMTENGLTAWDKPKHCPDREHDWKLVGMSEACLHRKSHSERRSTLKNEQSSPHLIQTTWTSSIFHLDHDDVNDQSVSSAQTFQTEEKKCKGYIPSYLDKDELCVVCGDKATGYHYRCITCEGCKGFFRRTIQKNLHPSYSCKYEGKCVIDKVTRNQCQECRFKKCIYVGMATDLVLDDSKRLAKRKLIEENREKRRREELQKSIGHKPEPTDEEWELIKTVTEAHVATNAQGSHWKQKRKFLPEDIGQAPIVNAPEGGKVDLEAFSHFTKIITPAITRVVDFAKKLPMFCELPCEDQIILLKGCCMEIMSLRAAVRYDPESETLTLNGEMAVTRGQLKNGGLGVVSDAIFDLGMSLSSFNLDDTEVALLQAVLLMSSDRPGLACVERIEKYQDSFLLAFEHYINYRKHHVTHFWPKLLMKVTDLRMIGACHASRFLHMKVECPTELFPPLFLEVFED
How it was run: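 Activity of exogenous human TRb–Gal4 fusion measured by reporter mRNA from RT-PCR and capillary electrophoresis, 24 h after dosing transfected HepG2. 6-alpha-fluorotestosterone (3 nM) and norgestrel (1.5 nM) present. Gain-of-signal fit relative to DMSO.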

[10] = target: human Thyroid hormone Receptor alpha (TRa), THRA (gene 7067) (UniProt P10827); assay: ATG_hTRa_XSP2: Attagene TRANS-FACTORIAL Multi-Species (XSP2) HepG2 Assay for human Thyroid hormone Receptor alpha (TRa) (AID 2283838)
Sequence of human Thyroid hormone Receptor alpha (TRa), THRA (gene 7067) (P10827 whole entry, looked up): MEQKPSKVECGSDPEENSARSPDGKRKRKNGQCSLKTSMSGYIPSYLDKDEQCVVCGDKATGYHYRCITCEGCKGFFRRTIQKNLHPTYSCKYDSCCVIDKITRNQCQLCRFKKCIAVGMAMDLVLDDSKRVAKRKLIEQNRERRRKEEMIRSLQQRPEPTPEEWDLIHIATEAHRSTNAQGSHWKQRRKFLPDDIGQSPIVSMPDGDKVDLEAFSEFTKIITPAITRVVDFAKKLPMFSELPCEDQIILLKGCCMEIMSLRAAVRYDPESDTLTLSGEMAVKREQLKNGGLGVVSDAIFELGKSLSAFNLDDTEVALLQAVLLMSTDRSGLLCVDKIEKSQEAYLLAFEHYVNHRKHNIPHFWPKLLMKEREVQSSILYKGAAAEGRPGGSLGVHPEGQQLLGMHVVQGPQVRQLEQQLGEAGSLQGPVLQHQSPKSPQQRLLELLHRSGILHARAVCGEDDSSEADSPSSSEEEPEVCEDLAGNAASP
Experimental: as §1, with “receptor.ATG_hTRa_XSP2” for “receptor.ATG_frTRa_XSP2”, “ATG_hTRa_XSP2” for “ATG_frTRa_XSP2”, “Using a type of inducible reporter, measures of mRNA for gain-of-signal activity can be used to understand the reporter gene at the transcription factor-level as they relate to the gene TR.” left out, “To generalize the intended target to other relatable targets, this assay endpoint is annotated to the nuclear receptor intended target family, where the subfamily is non-steroidal.” left out
Human liver HepG2 cells are transiently transfected with multiple reporter transcription units (MRTUs) in 6-well plates using FuGene 6 reagent (Roche; 3 ml FuGene/1 mg DNA). […] A major difference between the CIS and TRANS system is that in CIS activities of endogenous TFs are measured, whereas the TRANS assay evaluates changes in activities of exogenous, chimeric NR-Gal4 proteins. […] The fragments were purified using Qiaquick PCR columns (Qiagen), analyzed on an ABI 3130xL genetic analyzer (Applied Biosystems) with peak positions identified by using a set of X-rhodamine (ROX)-labeled MapMarker1000 molecular weight standards (BioVentures). […]

In the case of `O=c1ssc(Cl)c1Cl`, the AC50 [1] is reported as 9.92 µM (active) and the AC50 [2] is reported as 80.9 µM (active).

With `COC(=O)C(F)(F)C(F)(F)OC(F)(C(F)(F)F)C(F)(F)OC(F)=C(F)F` (centres undefined) the outcome [1] was “inactive”.

For `O=[N+]([O-])c1ccc(Cl)c(Cl)c1`, the outcome [2] was “inactive”.

In the case of `O=NN1CCCC1`, the outcome [1] is reported as “inactive” and the outcome [2] is reported as “inactive”.

In the case of `CCOC(=O)c1ccccc1N`, the outcome [3] is reported as “inactive”, the outcome [4] is reported as “inactive” and the AC50 [5] is reported as 41.3 µM (active).

For `CCOP(=S)(OCC)SCS(=O)(=O)CC`, the AC50 [3] was 39.2 µM (active), the AC50 [4] was 43 µM (active) and the outcome [5] was “inactive”. For the same compound, the AC50 [6] was 37.9 µM (active).

For `CCOC(=O)c1ccccc1C(=O)OCC`, the outcome [3] was “inactive”, the outcome [4] was “inactive” and the outcome [5] was “inactive”.

In the case of `c1ccc2c(c1)sc1ccccc12`, the outcome [1] is reported as “inactive” and the outcome [2] is reported as “inactive”.

With `O=S1(=O)OCC2C(CO1)C1(Cl)C(Cl)=C(Cl)C2(Cl)C1(Cl)Cl` (centres undefined) the outcome [2] was “inactive”.

With `O=P(OCC(Br)CBr)(OCC(Br)CBr)OCC(Br)CBr` (centres undefined) the outcome [1] was “inactive”.

For `OCC(F)(F)OC(F)(F)C(F)(F)OC(F)(F)C(F)(F)OC(F)(F)F`, the outcome [1] was “inactive”.

For `OCC(F)(F)OC(F)(F)C(F)(F)OC(F)(F)C(F)(F)OC(F)(F)CO`, the outcome [1] was “inactive”.

With `CO/N=C(/C(=O)OC)c1ccccc1COc1ccccc1C` the AC50 [1] was 7.83 µM (active) and the outcome [2] was “inactive”.

For `CC(C)(C)N(NC(=O)c1ccc(Cl)cc1)C(=O)c1ccccc1`, the outcome [1] was “inactive” and the outcome [2] was “inactive”.

For `CCC(C)(C)c1ccc(O)cc1`, the outcome [7] was “inactive”, the outcome [8] was “inactive” and the outcome [9] was “inactive”. The outcome [2] was “inactive”.

With `c1ccc2c(c1)Nc1ccccc1S2` the outcome [7] was “inactive”, the outcome [10] was “inactive” and the outcome [8] was “inactive”. For the same compound, the outcome [9] was “inactive”.

With `CCOc1ccc(C(C)(C)COCc2cccc(Oc3ccccc3)c2)cc1` the AC50 [3] was 13.1 µM (active), the outcome [4] was “inactive” and the AC50 [5] was 13.2 µM (active).

In the case of `CCOP(=S)(OCC)SCSCC`, the outcome [1] is reported as “inactive” and the outcome [2] is reported as “inactive”.

For `CCCCc1ccc(O)cc1`, the outcome [7] was “inactive”, the outcome [10] was “inactive” and the AC50 [9] was 31 µM (active). For the same compound, the outcome [9] was “inactive”, the outcome [1] was “inactive” and the outcome [2] was “inactive”.

In the case of `CCOP(=S)(Oc1ccc([N+](=O)[O-])cc1)c1ccccc1` (centres undefined), the outcome [1] is reported as “inactive” and the outcome [2] is reported as “inactive”.

In the case of `O=S(=O)(c1ccc(O)cc1)c1ccc(O)cc1`, the outcome [7] is reported as “inactive”, the outcome [10] is reported as “inactive” and the AC50 [8] is reported as 100 µM (active). For the same compound, the outcome [9] was “inactive”.

For `ClC1=C(Cl)C2(Cl)C3C(Cl)C(Cl)CC3C1(Cl)C2(Cl)Cl` (centres undefined), the outcome [1] was “inactive” and the AC50 [2] was 9.92 µM (active).

With `O=P(Oc1ccccc1)(Oc1ccccc1)Oc1ccccc1` the AC50 [1] was 50 µM (active).

With `O=S(=O)(F)C(F)(F)C(F)(F)C(F)(F)C(F)(F)C(F)(F)C(F)(F)C(F)(F)C(F)(F)F` the outcome [1] was “inactive”.

With `CC(C)(C)c1ccc(O)cc1` the outcome [8] was “inactive” and the outcome [1] was “inactive”.

With `CCCCC(CC)COP(=O)(Oc1ccccc1)Oc1ccccc1` (centres undefined) the outcome [1] was “inactive” and the outcome [2] was “inactive”.
